# Laboratory results: ChEMBL document CHEMBL3988442, “University of Dundee, Small-Polar-MMV Screening Library” (2021)
# Screen size: about 48,000 compounds; about 13,000 (27%) showed an effect of 50% or more. Some of the results follow.
# Tested on: Wolbachia pipientis
# Test: Anti-Wolbachia Cell-Based Screen
# Type: functional
# Parameters: scale not given: in the data most compounds retested in dose-response had high values
# Conditions: 5 µM
row,Structure (SMILES),Percent Effect
1,Cc1cc(C)n2c(CCCNS(=O)(=O)c3ccc(F)cc3)nnc2n1,115.4%
2,Cc1ccc2c(c1)N(C(=O)c1nccnc1N)CC(C)O2 (stereo unspecified),-0.6709%
3,CCn1ccnc1CN1CCN(Cc2ccc(C)o2)[C@@H]2CS(=O)(=O)C[C@@H]21,98.63%
4,CN(CC(O)C1CC1)C(=O)c1ccc(-c2nc(C3CC3)n[nH]2)cc1 (stereo unspecified),-1.161%
5,O=C(CCNc1ncccn1)NCCc1ccc(Cl)s1,4.707%
6,O[C@@H]1C[C@H]2CN(Cc3ccsc3)[C@@H](Cc3ccccc3)CN2C1,108.5%
7,Cc1nc2cc(O)nn2c(C)c1CCC(=O)N(C)CCC(C)C,96.83%
8,O=C(Cc1ccsc1)N1CCCCC1c1ccn2ccnc2n1 (stereo unspecified),73.59%
9,c1ccc2nc(N3CCCCC3)c(NCc3nnc4n3CCC4)nc2c1,-16.15%
10,CNC(=O)C1CCN(c2nccc(CCC(F)(F)F)n2)C1 (stereo unspecified),-10.68%
11,Cc1noc(-c2c[nH]nc2C2CCCN2C(=O)c2ccccc2)c1C (stereo unspecified),143.3%
12,O=C(CN(Cc1ccccc1)CC1CCOCC1)Nc1nccs1,-5.546%
13,Cc1nc(CN2CCCC2C(=O)OCc2ccccc2)oc1C (stereo unspecified),2.818%
14,O=C(c1cnn2c1OCCC2)N1CCC(Cc2ccccc2)CC1,143.8%
15,Cc1nc(C)c(CC(=O)N2C[C@@H](C(=O)O)[C@H](c3ccccc3C)C2)s1,-4.112%
16,O=C(O)C(F)(F)F.O=C1COC2(CCN(Cc3ccoc3)CC2)CN1CCn1cccn1,2.726%
17,COCCN(Cc1ccoc1)C(=O)c1ccccn1,112.1%
18,COc1ccc(-c2nnc(C(C)N3CCOCC3)o2)cc1 (stereo unspecified),0.5331%
19,CCN(CC)CCNC(=O)c1ccc(Cl)c(NS(C)(=O)=O)c1,-1.52%

row,Structure (SMILES),Percent Effect
1,CC(Cc1cccc(F)c1)C(=O)NS(=O)(=O)c1cnn(C)c1 (stereo unspecified),-18.57%
2,Cc1cccc(C2(C(=O)NS(=O)(=O)c3cnn(C)c3)CCCC2)c1,-9.611%
3,CCCn1nc(C(=O)N(C)Cc2nnc3n2CCC3)ccc1=O,-34.52%
4,CN(C)Cc1nnc(C2CCN(c3ncccn3)CC2)n1C1CC1,-3.805%
5,O=C(c1ccc[nH]1)N1C[C@H](OCc2cccnc2)[C@H]2COC[C@H]21,-9.205%
6,Cn1cc(C(=O)N2CCCC2c2ccc3c(c2)OCO3)ccc1=O (stereo unspecified),2.509%
7,Cc1cc(C2CCCCN2C(=O)CN2CC3(CCNCC3)OC2=O)no1 (stereo unspecified),-1.974%
8,CCC(=O)NCC(c1ccc(SC)cc1)N1CCc2sccc2C1 (stereo unspecified),101.9%
9,Cc1nn(C)c(C)c1C1CCCN1CCCc1nc2ccccc2o1 (stereo unspecified),0.8066%
10,O=C(c1cscn1)N1CCC2(CCN(S(=O)(=O)c3ccccc3)C2)C1 (stereo unspecified),-2.264%
11,CC(C)(O)CCc1ccc(C(=O)N2CCN(CC(F)(F)F)CC2)cc1,0.1309%
12,O=C(CCCn1ccnc1)N1CCC2(CC1)[C@H](O)C[C@@H]2OCCO,0.2303%
13,Cc1nc2cc(-c3nccn3C)nn2c(N2CCCC(CO)C2)c1C (stereo unspecified),68.35%
14,CNC(=O)c1cn2cc(-c3cccc(Cl)c3)n(CC=C(C)C)c(=O)c2n1,3.943%
15,COCCN1CCC2(CC1)CC(c1ccccc1)C(=O)N2C (stereo unspecified),-11.58%
16,CCCS(=O)(=O)N1CCCC1c1cccc(N(C)C)c1 (stereo unspecified),5.298%
17,Cc1noc(-c2cnc(NC(C)C)nc2-c2ccco2)c1C,118.1%
18,Cc1ccsc1C(=O)N1CCn2cnc(COCC3CC3)c2C1,0.0867%
19,CC1CN(CCC(=O)NCCc2cccnc2)Cc2ccccc2O1 (stereo unspecified),11.18%

row,Structure (SMILES),Percent Effect
1,Cc1cc(C)n(CCC(=O)N2CCCCC2c2nccs2)n1 (stereo unspecified),97.13%
2,Cc1ccc(CN(Cc2cc(=O)n3cccc(C)c3n2)C(C)C)o1,2.311%
3,CN(C)C(=O)CN1C[C@@H]2CC[C@H](C1)N(C(=O)CCn1cncn1)C2,-10.88%
4,O=C(NCCc1cccs1)NCC(O)c1cccc(F)c1 (stereo unspecified),94.53%
5,NC(=O)CCNC(=O)NCC1(c2ccccc2Cl)CCC1,-8.555%
6,O=C(c1ccccn1)N1CC[C@H]2C(=O)N(c3ccsc3)CCO[C@H]2C1,-15.02%
7,O=S(=O)(CCC1CCCO1)NCc1ncc(-c2ccccc2)o1 (stereo unspecified),-10.29%
8,COCCn1cc(NC(=O)NCC2CCN(c3ccccc3)C2)cn1 (stereo unspecified),6.997%
9,Cc1cc(NC(=O)C(C)N2CCCN(c3nccs3)CC2)on1 (stereo unspecified),-9.765%
10,c1cnnc(N2CCCC2CNCc2ccsc2)c1 (stereo unspecified),-3.279%
11,COc1ccc(-c2n[nH]c(C)c2CC(=O)NCC2CCCO2)cc1 (stereo unspecified),140.4%
12,CN(C(=O)CCc1ccsc1)S(C)(=O)=O,-3.197%
13,CN1CCC(N(C)C(=O)c2cnn(-c3ccccc3Br)c2N)CC1,112.2%
14,CC(C)NC(=O)NC[C@H]1OC[C@@H](NCc2cccs2)[C@@H]1O,11.97%
15,CCN(CC)CCNC(=O)C(C)OCC(F)(F)F (stereo unspecified),-16.45%
16,COCCCN(Cc1ccncc1)C(=O)CSc1ccc(F)cc1,-0.07203%
17,Cn1cc(-c2csc(N3CCOCC3)n2)cn1,-6.106%
18,CNC(=O)c1cc(C2CCCN2)n[nH]1.Cl (stereo unspecified),155.4%
